Screen size: about 320,000 compounds; about 22,000 (6.9%) were called active. Inconclusive results (about 27%) are left out. The full list was thinned out, with actives kept by preference. A number with no mark means an inactive call. Calls follow the shape of the dose curve; as a rule, active = well fitted inhibition curve with a large enough effect; inconclusive = small, poorly fitted or top-dose-only effect, or another doubt; inactive = no such curve, though single readings can be large or run the other way.
Assay: Primary qHTS for delayed death inhibitors of the malarial parasite plastid, 96 hour incubation
Details: P. falciparum luciferase reporter growth; series mostly up to 28.7 µM; activity change, negative = inhibition: at the top concentration
Excerpt: The goal of this screen is to discover new antimalarial compounds that act by inhibiting the development of the apicoplast in the malarial parasite Plasmodium falciparum. The biochemical processes that make this organelle essential for erythrocytic stage parasites are not well understood. However, antibiotics such as azithromycin and tetracycline, which target the apicoplast translational machinery, have a potent antimalarial effect.
We have developed a cell-based assay that measures parasite growth based on the expression of an integrated copy of a firefly luciferase reporter. To detect small molecules that cause this "delayed death" phenotype, erythrocytes infected with the luciferase-expressing parasites were incubated with compounds for either one or two generations, corresponding to 48 and 96 hours, respectively. Compounds that inhibit parasite growth in the second generation, but not the first, should be enriched in antimalarials that target the apicoplast. Growth inhibition is detected by a decrease in luciferase activity.
Assay Provider: David Fidock and Eric Ekland, Columbia University
Keywords: NIH Roadmap, MLPCN, MLI, MLSMR, qHTS, NCGC, qHTS, malaria, luciferase, viability
Four microliters of infected erythrocytes (2% hematocrit, 0.05% parasitemia final concentration) in culture medium were dispensed and the plates incubated for 96 hours at 37 C in 5% CO2. Two microliters of luciferase detection reagent was added and luminescence was detected by a ViewLux (PerkinElmer) reader.
% is scaled to controls: 0 for no effect and ±100 for the full control effect; potency is read from the fitted curve at half-maximal effect.

| Structure (SMILES) | activity change, negative = inhibition | Potency |
| --- | --- | --- |
| CN(Cc1cnccn1)C(=O)c1cc(COc2cccc(C(F)(F)F)c2)on1 | -9.17% | – |
| CCC(C(=O)OC)n1cnc2c(oc3ccccc32)c1=O (stereo not given) | -14.6% | – |
| Cn1c(=O)[nH]c(=O)c2c1[nH]c(=S)n2Cc1ccccc1 | 10.9% | – |
| O=C(Cc1c(F)cccc1Cl)N1CCN(C(=O)c2ccco2)CC1 | 149% | – |
| Cc1nc(N)sc1N=Nc1c(C)n(C)n(-c2ccccc2)c1=O | 22.2% | – |
| Fc1ccc2[nH]c3c(N4CCN(Cc5ccc6c(c5)OCO6)CC4)ncnc3c2c1 | – | 2.62 µM (active) |
| COc1ccc(S(=O)(=O)N2CCOCC2)cc1NC(=O)Cc1coc2cc(C)ccc12 | -11.9% | – |
| Cn1c(=O)n(C)c2cc(C(=O)Nc3ccc(Br)cc3)ccc21 | 9.04% | – |
| CC(=O)Nc1ccc(C(=O)CSc2nc3ccc(C)cc3[nH]2)cc1 | 64.2% | – |
| CCOC(=O)CN1CC23C=CC(O2)C(C(=O)Nc2ccc(F)cc2)C3C1=O (stereo not given) | 88.1% | – |
| CCNC(=S)N(CCN(CC)CC)Cc1cc2cc3c(cc2[nH]c1=O)OCO3 | -11.3% | – |
| CCOC(=O)C1(CCOC)CCN(Cc2cc3ccccc3s2)CC1 | -25.4% | – |
| CCc1nc2ccccc2c(C(=O)NCc2ccc(OC)cc2)c1C | -18.8% | – |
| N#CC1(NC(=O)COC(=O)CSc2ccc(F)cc2)CCCCC1 | 17.6% | – |
| CCc1noc(C)c1C(=O)Nc1nc2ccc(OC)cc2s1 | 55.7% | – |
| COc1ccc(N(CC(=O)NCC2CCCO2)C(=O)CCC(=O)Nc2nccs2)c(OC)c1 (stereo not given) | -6.68% | – |
| O=C(COc1ccc(S(=O)(=O)N2CCCCC2)cc1)NCc1ccccn1 | 30.6% | – |
| CCn1ncc(C2=NOC(C(=O)N3CCN(c4ccccc4)CC3)C2)c1C (stereo not given) | 56.5% | – |
| N#Cc1ccc(-c2nc3cc(C#N)c(C#N)cc3nc2-c2ccccc2)cc1C#N | – | 5.22 µM (active) |
| FC(F)(F)c1nc2ccccc2nc1N/N=C/c1ccc(Cl)cc1 | 37.3% | – |
| O=C(COc1ccc(Cl)cc1)NCCS(=O)(=O)N1CCN(c2ccc(F)cc2)CC1 | 31.9% | – |
| O=C(/C=C/c1ccccc1)N/C(=C/c1ccccc1)C(=O)Nc1ccccc1O | 42.9% | – |
| C#CCOCCOCCOCCNc1nc(N2CCN(C(=O)CCCCCCCCCCNC(=O)[C@H](CCCCN)n3cc(C)nn3)CC2)nc(N2CCN(C(=O)CCCCCCCCCCNC(=O)[C@H](CO)n3cc(CCCSC)nn3)CC2)n1 | – | 0.294 µM (active) |
| Cc1ccc(CN2CCCC(C(=O)c3ccc4c(c3)OCO4)C2)cc1C (stereo not given) | -0.489% | – |
| NC(=O)C(Cc1ccccc1)NC(=O)C12CC3CC(CC(C3)C1)C2 (stereo not given) | 11.1% | – |
| CS(=O)(=O)c1ccc(C(=O)OCC(=O)NNC(=O)COc2ccc(Cl)cc2)cc1 | -3.01% | – |
| Cc1ccc(Cn2c(SCC(=O)N/N=C/c3ccccc3OCC(=O)O)nc3ccccc32)cc1 | 2.77% | – |

| Structure (SMILES) | activity change, negative = inhibition | Potency |
| --- | --- | --- |
| Cc1nccn1CCCNC(=O)CC1C(=O)NCCN1Cc1ccc(Cl)c(F)c1 (stereo not given) | 2.21% | – |
| COc1ccc2c(C)cc(SCC(=O)NCC3CCCO3)nc2c1 (stereo not given) | -2.69% | – |
| C=C(C)c1cccc(C(C)(C)NC(=O)NC2CCCC2)c1 | -11.6% | – |
| COCCn1c(CN2CCC(Cc3ccccc3)CC2)nc2c1c(=O)n(C)c(=O)n2C | – | 5.22 µM (active) |
| O=C(Oc1ccc([N+](=O)[O-])cc1)c1ccc(Cl)c(S(=O)(=O)N2CCCCC2)c1 | -10.5% | – |
| COc1ccc(OCCCC(=O)OC(C)C(=O)Nc2ccccc2[N+](=O)[O-])cc1 (stereo not given) | 30.3% | – |
| CCC(C)(C)n1nnnc1C(c1ccc(OC)c(OC)c1)N1CCN(C(=O)c2ccco2)CC1 (stereo not given) | -13.5% | – |
| Cc1cccc(C(=O)Nc2ccc(Oc3cnccn3)cc2)c1 | 63.5% | – |
| CCOC(=O)c1c(NC(=O)CSc2nccc(=O)[nH]2)sc(C)c1C | -0.0024% | – |
| O=C(CNC(=O)c1cccnc1)N/N=C/c1cccnc1 | 32.2% | – |
| CC1CCCN(C(=O)CN2C(=O)c3ccccc3S2(=O)=O)C1 (stereo not given) | 309% | – |
| COc1cccc(N2C(=O)C3CCCN3C2c2ccc(F)cc2)c1 (stereo not given) | – | 10.4 µM (active) |
| CNS(=O)(=O)c1cnccc1N1CCN(c2cccc(C)c2)CC1 | – | 10.4 µM (active) |
| Nc1ccc(-c2nnc(-c3ccc(-c4ccccc4)cc3)o2)cc1 | 69.9% | – |
| CCOc1ccc(NS(=O)(=O)c2ccc(C(=O)NCC(c3ccccc3OC)N3CCCC3)cc2)cc1 (stereo not given) | – | 14.7 µM (active) |
| COc1nc(N(C)C)nc(N2CC(=O)N(CCNS(=O)(=O)c3ccc(C)cc3)C2=N)n1 | – | 2.33 µM (active) |
| CCOC(=O)C1=C(O)/C(=C/c2cc(C)n(-c3ccccc3)c2C)N=C1C | – | 0.657 µM (active) |
| Cc1c(Cl)cccc1NC(=O)CCC(=O)N/N=C/c1ccco1 | 0.368% | – |
| O=C(COc1ccc2ccc(=O)oc2c1)NCC(O)c1ccccc1 (stereo not given) | -26.5% | – |
| CCOc1ccc(C(=O)Nc2ccc(S(=O)(=O)Nc3cc(C)on3)cc2)cc1 | – | 2.94 µM (active) |
| O=S(=O)(NCCc1ccccn1)c1cc(Cl)cc(Cl)c1O | 27.7% | – |
| Cc1ccc(OCCCCN2CCCCC2)c(Br)c1 | -19.8% | – |
| COc1cccc(N(CC(=O)NC2CCCC2)C(=O)Cn2nnc(-c3ccc(C)o3)n2)c1 | – | 11.7 µM (active) |
| Cc1csc2nc(COC(=O)c3cccc(N(C)C)c3)cc(=O)n12 | 175% | – |
| Brc1ccccc1C1N=C(c2ccccc2)NO1 (stereo not given) | 189% | – |
| CCCCCCn1c(CN2CCCC(C)C2)nc2c1c(=O)n(C)c(=O)n2C (stereo not given) | -3.53% | – |
| Cc1cc(C)cc(C(=O)NC(CC(N)=O)c2ccc(N3CCC(N4CCCCC4)CC3)c([N+](=O)[O-])c2)c1 (stereo not given) | 73.1% | – |

| Structure (SMILES) | activity change, negative = inhibition | Potency |
| --- | --- | --- |
| COc1cccc(NC(=O)CN(C)C(=O)c2cc(C3CC3)nn2-c2ccccc2)c1 | -26.3% | – |
| C=CCn1c(CNS(=O)(=O)c2ccc(Br)cc2)nnc1SC | -3.42% | – |
| O=C1CC2(CCN(C(=O)COc3ccc(F)cc3)CC2)Oc2ccccc21 | -16.8% | – |
| COc1ccc(C(=O)OCC(=O)c2ccc(C)c(S(=O)(=O)N3CCOCC3)c2)cc1OC | 5.96% | – |
| COc1ccc(CNS(=O)(=O)c2ccc(-c3cnc(C4CC4)o3)cc2)cc1 | – | 10.4 µM (active) |
| COc1ccc(S(=O)(=O)N2CCOC2CNC(=O)C(=O)NCc2ccncc2)cc1OC (stereo not given) | 0.814% | – |
| O=C(Nc1nnc(C2CC2)s1)c1cc(Cl)sc1Cl | 6.36% | – |
| COc1ccc(Cl)cc1NC(=O)CN(C)C(=O)c1ccc2n[nH]nc2c1 | 16.7% | – |
| O=C(NCc1ccco1)c1ccc(CS(=O)(=O)Cc2ccc(F)cc2)o1 | – | 8.28 µM (active) |
| CCOc1ccccc1NS(=O)(=O)c1cc2c3c(c1)C(C)C(=O)N3CCC2 (stereo not given) | 35.1% | – |
| O=C(CN1C(=O)NC2(CCCC2)C1=O)OCCOc1ccc(F)cc1 | 52.9% | – |
| COc1ccc(NS(=O)(=O)c2ccc(N3CCOCC3)c(NC(=O)c3ccccc3Br)c2)cc1 | – | 9.28 µM (active) |
| CCOC(=O)c1[nH]c2c(c1C)C(=O)CC(c1ccc(N(C)C)cc1)C2 (stereo not given) | 1.58% | – |
| CCC1Sc2ccc(S(=O)(=O)CCC(=O)NCc3cccs3)cc2NC1=O (stereo not given) | 6.87% | – |
| O=C(NC1CCCC1)C(c1ccc(Cl)cc1)N(C(=O)c1csnn1)C1CC1 (stereo not given) | -3% | – |
| COc1ccc(CNC(=O)CN2C(=O)NC3(CCCc4sccc43)C2=O)cc1 (stereo not given) | -17.9% | – |
| O=C(CCC(=O)c1ccccc1)NCc1cccc(C(F)(F)F)c1 | 10.8% | – |
| COc1ccc(CCC(C)N2CCc3ccccc3C2)cc1 (stereo not given) | 1.99% | – |
| Cc1ccc(NC(=O)Cc2nnc(SCC(=O)Nc3nncs3)n2C)cc1 | -28.1% | – |
| CC(=O)Oc1ccc2c(c1)C(=O)c1ccccc1C2=O | 55.8% | – |
| CCOc1ccc2c(c1)C(c1ccc(C)cc1)=NNC(c1ccc(C)cc1)=N2 | -7.17% | – |
| CSc1ccc(C(=O)C2CCCN(C(=O)c3ccc(C)nc3)C2)cc1 (stereo not given) | -19.8% | – |
| NC1=NC(=O)S/C1=C\c1ccc(O)cc1 | -5.18% | – |
| CCOc1ccccc1C1CC(c2cccc(NS(C)(=O)=O)c2)=NN1C(=O)c1ccccc1 (stereo not given) | – | 13.1 µM (active) |
| CCCCCc1c(C)nc(N2CCN(Cc3ccc4c(c3)OCO4)CC2)[nH]c1=O | -3.03% | – |
| CC(CN1CCCCC1)c1ccccc1 (stereo not given) | 8.4% | – |
| CCOC(=O)CN(Cc1ccc(OC)c(OC)c1)S(=O)(=O)c1ccc(OC)cc1 | – | 9.28 µM (active) |

| Structure (SMILES) | activity change, negative = inhibition | Potency |
| --- | --- | --- |
| Cc1nc2nc(COc3ccccc3)[nH]n2c(=O)c1Cc1ccccc1 | 29% | – |
| Cc1nc(NC(=O)c2cccc(Cl)c2)sc1-c1csc(Nc2cccc(Cl)c2)n1 | – | 9.28 µM (active) |
| CN1CCN(Cc2ccccc2C(F)(F)F)CC1 | -13.6% | – |
| Cc1cc(-c2ccc(S(=O)(=O)N3CCc4ccccc4C3)s2)on1 | 40.7% | – |
| CCSc1nc(-c2ccc(OC)cc2)cc(-c2ccc(OC)cc2)c1C#N | – | 4.65 µM (active) |
| CC[C@]1([C@H]2O[C@@H]([C@@H]3O[C@](O)(CO)[C@@H](C)C[C@H]3C)C[C@H]2C)CC[C@@H]([C@]2(C)CC[C@@]3(C[C@@H](O)[C@@H](C)[C@@H]([C@H](C)[C@H](OC)[C@H](C)C(=O)O)O3)O2)O1 | – | 0.019 µM (active) |
| CCN(CC(=O)NCc1cccs1)C(=O)c1ccc(OC)c(S(=O)(=O)N2CCOCC2)c1 | 4.92% | – |
| Cc1ccc(S(=O)(=O)N2CCN(C(=O)c3cccs3)CC2)cc1 | 22.6% | – |
| CCCS(=O)(=O)N1CCC(CCOc2ccccc2)(C(=O)OCC)CC1 | -21.7% | – |
| Cc1cccc(C)c1NC(=O)COC(=O)c1ccccc1O | 38.1% | – |
| COc1ccc(NC(=O)C(CC(C)C)NC(=O)C2CCC(C)CC2)cc1 (stereo not given) | -1.4% | – |
| O=C(CN1C(=O)NC2(CCCCC2)C1=O)NCCc1c[nH]c2ccccc12 | -0.132% | – |
| CCCCN(C)CCCNC(=O)c1cc(-c2cccs2)nc2ccccc12 | -14% | – |
| CC(C)CN(C(=O)c1cccc(S(=O)(=O)N2CCCCC2)c1)C1CCS(=O)(=O)C1 (stereo not given) | 24.2% | – |
| Cc1ccc(Cc2nnc(SCC(=O)Nc3ccc(C)cc3C)[nH]c2=O)cc1 | 31.1% | – |
| COc1ccc(Cc2nnc(SCC(=O)Nc3ccc(C)c(C)c3)o2)cc1OC | 15.7% | – |
| COc1ccc(-n2c(=O)[nH]c3cc(C(=O)NCCc4ccc(OC)c(OC)c4)ccc3c2=O)c(OC)c1 | 184% | – |
| COc1ccc(/C(C)=N\NC(=O)c2ccc(-c3ccccc3)cc2)c(F)c1 | – | 10.4 µM (active) |
| C=CCOc1ccc(/C=C/C(=O)OC(C)C(=O)Nc2ccc(NC(C)=O)cc2)cc1 (stereo not given) | 32.7% | – |
| O=C1N=C(N2CCOCC2)S/C1=C\C=C/c1ccccc1 | 56.5% | – |
| CCCCC(NS(=O)(=O)c1ccc(C)cc1)C(=O)Oc1ccc2c3c(c(=O)oc2c1)CCC3 (stereo not given) | 19.9% | – |
| COc1cccc(-c2coc3cc4oc(=O)c(CC(=O)O)c(C)c4cc23)c1 | -4.33% | – |
| O=C(Nc1ccc(Br)cc1)C1CCC(=O)N1Cc1ccccc1Cl (stereo not given) | – | 10.4 µM (active) |
| CN1CCN(Cc2nc3c(c(=O)n(C)c(=O)n3C)n2Cc2cccc3ccccc23)CC1 | 2.21% [at 5.75 µM] | – |

From PubChem BioAssay AID504834 (National Center for Advancing Translational Sciences (NCATS), 2011)
